The nature of experiment [1]: NCI Yeast Anticancer Drug Screen. Data for the rad50 strain (AID 155).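 Note: 0% = growth of vehicle-only cultures of the same strain.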 The note with it: S. cerevisiae rad50 strain growth inhibition; at 50.0 µM; active compounds read high. In outline: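 Yeast carrying a defined DNA repair defect were exposed to test compounds, and growth was compared with vehicle-treated controls to give percent inhibition.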
Experiment [2] is described as follows: NCI Yeast Anticancer Drug Screen. Data for the mec2-1 strain (AID 157). The note with it: S. cerevisiae mec2-1 strain, at 50.0 µM, active compounds read high. In outline:
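Strain: mec2-1 (DNA repair/cell cycle alteration). Compound exposure, then growth measured; inhibition expressed relative to vehicle.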

Experiment [3] can be described thus: NCI Yeast Anticancer Drug Screen. Data for the sgs1 mgt1 strain (AID 161).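 Note: 0% = growth of cultures given vehicle only.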 The note with it: S. cerevisiae sgs1 mgt1 strain, at 50.0 µM, active compounds read high. In short, it runs like this:
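Test agents were incubated with a DNA-repair-mutant yeast strain. Growth was then read and compared against vehicle-treated controls.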

Experiment [4] in a line: NCI Yeast Anticancer Drug Screen. Data for the cln2 rad14 strain (AID 165).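 Note: 0% = growth equal to vehicle treated cultures.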 The note with it: S. cerevisiae cln2 rad14 strain, at 50.0 µM, active compounds read high. In short, it runs like this: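 Compounds are applied to the cln2 rad14 yeast strain, and growth is then compared with that of vehicle-treated cultures to give inhibition.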
Experiment [5] in a line: NCI Yeast Anticancer Drug Screen. Data for the bub3 strain (AID 167). The following applies: S. cerevisiae bub3 mutant strain, at 50.0 µM, active compounds read high. In short, it runs like this: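 Compounds were applied to a genetically altered yeast strain carrying a cell-cycle control defect. Growth inhibition was scored against vehicle-treated controls.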
Experiment [6] in a line: NCI Yeast Anticancer Drug Screen. Data for the mlh1 rad18 strain (AID 175). The following applies: S. cerevisiae mlh1 rad18 strain growth inhibition; at 50.0 µM; active compounds read high. In outline:
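Read-out is yeast growth inhibition, calculated against vehicle-only controls. The compound was applied to a strain engineered with DNA damage repair alterations.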

We go through 24 compounds from PubChem BioAssay (NCI).

This is part of a sample that, as a whole, favours compounds with a hit. Of some 79,000 tested, about 15% had one in any assay. A number with no mark means an inactive call. The source made the active and inactive calls. Cut-off read from the data, not from the text of the source: active = growth inhibition above about 70%; inactive = the rest.

`COc1cc(CN)ccc1O`: the growth inhibition is 1.65% in experiment [1]; -6.25% in experiment [2]; -8.75% in experiment [3]; 10.7% in experiment [4]; 11.8% in experiment [5]; 12.2% in experiment [6].

On to `CCC(O)CC(CC)CO` (stereo not given), for which the growth inhibition in experiment [1] was -4.1%; in experiment [2], -2.7%; in experiment [3] it was 4.4%; in experiment [4], -32.7%; in experiment [5], -12.2%; in experiment [6], -10.1%.

On to `COc1cccc(Sc2ccc([N+](=O)[O-])c3no[n+]([O-])c23)c1`, for which the growth inhibition was 81.5% (active) in experiment [1]; 91.7% (active) in experiment [2]; 90.2% (active) in experiment [3]; 83.3% (active) in experiment [4]; 88.4% (active) in experiment [5]; 83.5% (active) in experiment [6].

As for `COC(=O)C(C)Oc1ccc(OC#N)cc1` (stereo not given), the growth inhibition was -21.3% in experiment [1]; -14.1% in experiment [2]; 8.9% in experiment [3]; -3% in experiment [4]; 6.25% in experiment [5]; 23.5% in experiment [6].

Regarding `Nc1nc(OCc2ccccc2)c2[nH]cnc2n1`, the growth inhibition in experiment [1] was -15.3%; in experiment [2] it was -0.15%; in experiment [3], -48.1%; in experiment [5], -30.9%; in experiment [6] it was -42.5%.

For `N#Cc1ccc(NC(=O)Nc2cccc(C#N)c2)cc1`, the growth inhibition in experiment [1] was -3.5%; in experiment [2], -12.3%; in experiment [3], -9.75%; in experiment [5], -0.3%; in experiment [6] it was -15.6%.

With `C[C@]12CC[C@@H]3c4ccc(OCC(=O)O)cc4CC[C@H]3[C@@H]1CCC2=O`, the growth inhibition is 16% in experiment [1]; 0.35% in experiment [2]; -18.7% in experiment [3]; -8% in experiment [4]; 5.6% in experiment [5]; 2.05% in experiment [6].

As for `Cc1cc(Cc2cc(C)c(N)cc2N)c(N)cc1N`, the growth inhibition in experiment [1] is -1.6%; in experiment [2], -49.4%; in experiment [3], -23.9%; in experiment [5], -2.25%; in experiment [6] it was 15.9%.

As for `COC(=O)C(O)c1ccccc1` (stereo not given), the growth inhibition was 21.4% in experiment [1]; 11.3% in experiment [2]; 5.55% in experiment [3]; 11.1% in experiment [5]; 20% in experiment [6].

For the compound `CCNc1nc2c(cnn2C)c(=O)[nH]1`, the growth inhibition in experiment [1] is -16.6%; in experiment [2], 28.4%; in experiment [3], 4.4%; in experiment [4], -34.1%; in experiment [5], 28.1%; in experiment [6], 29.4%.

Regarding `CCc1ccc(/C(C#N)=C/C=C/c2ccccc2)cc1`, the growth inhibition in experiment [1] is 8.9%; in experiment [2], -12.2%; in experiment [3] it was 20.6%; in experiment [5] it was 38%; in experiment [6], 14.7%.

As to `COc1cc2cc(c1Cl)N(C)C(=O)C[C@H](OC(=O)[C@H](C)N(C)C(C)=O)[C@]1(C)O[C@H]1[C@H](C)[C@@H]1C[C@@](O)(NC(=O)O1)[C@H](OC)C=C/C=C(\C)C2`, the growth inhibition in experiment [1] is 12.1%; in experiment [2] it was -11.4%; in experiment [3] it was 6.55%; in experiment [5] it was 5.9%; in experiment [6] it was 25.3%.

Consider `Cc1c(O)cccc1O`, for which the growth inhibition in experiment [1] was -5.55%; in experiment [2], -17.4%; in experiment [3], 7.8%; in experiment [5], -8.2%; in experiment [6], -8.3%.

In the case of `c1ccc(/C(=N\N=C(/c2ccccc2)c2cccs2)c2cccs2)cc1`, the growth inhibition is 18.3% in experiment [1]; -23.1% in experiment [2]; 25.7% in experiment [3]; 23.6% in experiment [5]; 10.6% in experiment [6].

Take `CCOC(=O)C1=C(C)NC(=O)NC1c1cccs1` (stereo not given): the growth inhibition is -11.2% in experiment [1]; -26.9% in experiment [2]; -14.4% in experiment [3]; -14.2% in experiment [5]; -20.1% in experiment [6].

For the compound `N#CCCN(CCCN1CCOCC1)CN1C(=O)c2ccccc2C1=O`, the growth inhibition in experiment [1] is 5.8%; in experiment [2] it was 9.15%; in experiment [3], 35.5%; in experiment [4], 5.8%; in experiment [5], 34.6%; in experiment [6], 19.4%.

Take `CCCCCCCCOC(=O)c1ccccn1`: the growth inhibition is -6.75% in experiment [1]; 0.3% in experiment [2]; -8.05% in experiment [3]; -59% in experiment [4]; 16.6% in experiment [5]; -3.2% in experiment [6].

Take `O=[N+]([O-])c1ccc(Sc2ccncn2)c([N+](=O)[O-])c1`: the growth inhibition in experiment [1] was 24.7%; in experiment [2], 16.6%; in experiment [3], 8.9%; in experiment [4], -5.55%; in experiment [5], -12.3%; in experiment [6], 30.8%.

On to `CCC(C#N)(CC)c1ccccc1`, for which the growth inhibition is 16% in experiment [1]; 13.4% in experiment [2]; 11.1% in experiment [3]; -3.2% in experiment [5]; 36.3% in experiment [6].

`O=C(O)CCC(=O)OC(C1CO1)C(OC(=O)CCC(=O)O)C1CO1` (stereo not given): the growth inhibition was -0.85% in experiment [1]; -16.5% in experiment [2]; -7.3% in experiment [3]; -11.6% in experiment [5]; -44.7% in experiment [6].

`O=c1cc(-c2ccccc2)nc2cc(-c3ccco3)[nH]n12`: the growth inhibition is -8.1% in experiment [1]; -14.7% in experiment [2]; -6.05% in experiment [3]; -2.6% in experiment [5]; -3.85% in experiment [6].

For `O=[N+]([O-])c1ccc(-c2ncc(-c3ccc(Br)cc3)o2)cc1`, the growth inhibition in experiment [1] was -0.1%; in experiment [2] it was -3.3%; in experiment [3] it was 21.9%; in experiment [4] it was 11.6%; in experiment [5], 17.2%; in experiment [6], 3.45%.

Turning to `Cc1ccc(/C(C#N)=C/c2ccc3c(c2)OCO3)cc1`, the growth inhibition was 23.6% in experiment [1], 25.5% in experiment [2], 26.3% in experiment [3] and 47.8% in experiment [5].

Take `Cc1ccc(Cl)cc1NC(=O)N(C)CCO`: the growth inhibition is 6.3% in experiment [1]; 7.65% in experiment [2]; 9.9% in experiment [3]; 16.6% in experiment [4]; 4.05% in experiment [5]; 22.7% in experiment [6].
